Among the data in ChEMBL document CHEMBL3988442, “University of Dundee, Small-Polar-MMV Screening Library” (2021) are Percent Effect values, retold here.

Each structure is given as a SMILES string. For part of these data: Potency and affinity values are given separately.

Common to all, as to set-up: scale not given: direction of the effect not stated beside the values
Experiment [1] has as its target Protein translocase subunit SecA (Escherichia coli (strain K12)) (UniProt P10408). Description: Assay to Identify E. coli SecA ATPase Inhibitors. The following applies: 30 µM. The experiment is classed as functional.
The target in experiment [2] is T1, Ubiquitin-activating enzyme e1, putative (Leishmania donovani (strain BPK282A1)) (UniProt E9BSI1).
T1 sequence (whole entry): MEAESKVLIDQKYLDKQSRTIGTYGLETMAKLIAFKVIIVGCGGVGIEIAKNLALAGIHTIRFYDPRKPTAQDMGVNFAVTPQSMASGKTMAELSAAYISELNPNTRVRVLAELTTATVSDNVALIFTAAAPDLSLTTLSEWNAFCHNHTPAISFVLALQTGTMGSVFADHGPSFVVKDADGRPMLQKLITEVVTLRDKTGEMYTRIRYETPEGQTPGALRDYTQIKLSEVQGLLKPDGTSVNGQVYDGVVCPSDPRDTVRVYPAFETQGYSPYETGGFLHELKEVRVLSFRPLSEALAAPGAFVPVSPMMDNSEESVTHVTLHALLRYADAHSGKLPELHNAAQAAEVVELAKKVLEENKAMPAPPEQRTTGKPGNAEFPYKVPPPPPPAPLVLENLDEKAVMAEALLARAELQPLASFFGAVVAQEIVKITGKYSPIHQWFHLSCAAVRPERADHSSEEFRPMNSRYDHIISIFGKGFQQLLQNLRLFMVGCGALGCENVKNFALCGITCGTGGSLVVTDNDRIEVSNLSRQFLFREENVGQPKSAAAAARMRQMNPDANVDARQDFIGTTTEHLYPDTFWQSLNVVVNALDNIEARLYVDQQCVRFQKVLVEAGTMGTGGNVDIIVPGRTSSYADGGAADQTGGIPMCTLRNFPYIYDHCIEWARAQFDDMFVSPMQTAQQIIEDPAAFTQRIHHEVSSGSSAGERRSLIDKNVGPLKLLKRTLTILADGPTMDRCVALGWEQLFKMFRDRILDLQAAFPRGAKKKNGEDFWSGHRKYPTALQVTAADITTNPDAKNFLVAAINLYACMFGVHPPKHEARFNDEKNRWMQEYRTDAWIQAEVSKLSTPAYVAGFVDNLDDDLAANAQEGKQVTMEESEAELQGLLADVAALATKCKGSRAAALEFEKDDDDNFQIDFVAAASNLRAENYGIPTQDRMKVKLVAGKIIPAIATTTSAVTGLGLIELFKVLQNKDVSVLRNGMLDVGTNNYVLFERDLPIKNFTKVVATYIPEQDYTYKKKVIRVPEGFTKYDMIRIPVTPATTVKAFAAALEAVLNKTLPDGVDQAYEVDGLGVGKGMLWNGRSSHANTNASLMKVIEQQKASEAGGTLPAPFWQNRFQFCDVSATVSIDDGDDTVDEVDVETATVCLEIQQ
Description: Leishmania donovani Ubiquitin Activating Enzyme (LdE1). Conditions: 30 µM. The class given is functional.

Experiment [3] has as its target Sialic acid-binding Ig-like lectin 9 (Homo sapiens) (UniProt Q9Y336). Description: Hs-Siglec9 ALPHAscreen SOP 20170721. The following applies: 10 µM.
For a further experiment, the system named is Trypanosoma cruzi. The experiment can be described thus: Trypanosoma cruzi phosphomannomutase and mannose-1-phosphate guanylyltransferase assay. The class given is functional. Conditions: 10 µM.
Experiment [4] concerns the target T2, Arginase-2, mitochondrial (Homo sapiens) (UniProt P78540).
T2 sequence (whole entry): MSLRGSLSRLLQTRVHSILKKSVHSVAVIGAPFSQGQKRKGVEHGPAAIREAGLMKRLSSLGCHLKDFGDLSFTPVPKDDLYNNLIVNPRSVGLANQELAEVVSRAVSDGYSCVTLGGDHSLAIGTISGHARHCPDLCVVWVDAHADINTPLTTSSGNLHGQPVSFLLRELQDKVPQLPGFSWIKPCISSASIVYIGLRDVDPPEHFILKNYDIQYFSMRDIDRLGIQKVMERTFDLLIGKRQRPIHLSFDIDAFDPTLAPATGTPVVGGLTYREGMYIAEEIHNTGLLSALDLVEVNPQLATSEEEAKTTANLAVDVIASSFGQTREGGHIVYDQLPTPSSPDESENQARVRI
The experiment can be described thus: in vitro enzyme assay to detect the production of urea directly proportional to the activity of Arginase II. Also: in the data most compounds retested in dose-response had high values. The class given is functional. Conditions: 33.3 µM.

For experiment [5], the target named is T3, Proteasome subunit beta (Trypanosoma cruzi) (UniProt O96673).
T3 sequence (whole entry): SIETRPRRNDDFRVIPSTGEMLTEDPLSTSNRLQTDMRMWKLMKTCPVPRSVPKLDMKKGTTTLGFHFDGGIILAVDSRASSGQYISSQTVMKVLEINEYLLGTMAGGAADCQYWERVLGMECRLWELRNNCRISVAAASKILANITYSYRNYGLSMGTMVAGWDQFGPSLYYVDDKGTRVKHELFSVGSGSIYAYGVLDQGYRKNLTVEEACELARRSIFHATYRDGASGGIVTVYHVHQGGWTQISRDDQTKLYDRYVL
The experiment can be described thus: Trypanosoma cruzi proteasome chymotrypsin-like activity (TcProtChymo) assay. Also: in the data most compounds retested in dose-response had high values. The class given is functional. The following applies: 9.37 µM.

The species named for the next experiment is Homo sapiens. The experiment can be described thus: To identify inhibition of the IFN signalling (Jak-Stat) pathway via expression of an eGFP reporter gene under the control of an IFN-stimulated response element (ISRE) containing MxA promoter. The experiment is classed as functional. Conditions: 30 µM.
Experiment [6] concerns the target T4, Tyrosyl-tRNA synthetase, putative (Trypanosoma cruzi (strain CL Brener)) (UniProt Q4DSP6).
T4 sequence (whole entry): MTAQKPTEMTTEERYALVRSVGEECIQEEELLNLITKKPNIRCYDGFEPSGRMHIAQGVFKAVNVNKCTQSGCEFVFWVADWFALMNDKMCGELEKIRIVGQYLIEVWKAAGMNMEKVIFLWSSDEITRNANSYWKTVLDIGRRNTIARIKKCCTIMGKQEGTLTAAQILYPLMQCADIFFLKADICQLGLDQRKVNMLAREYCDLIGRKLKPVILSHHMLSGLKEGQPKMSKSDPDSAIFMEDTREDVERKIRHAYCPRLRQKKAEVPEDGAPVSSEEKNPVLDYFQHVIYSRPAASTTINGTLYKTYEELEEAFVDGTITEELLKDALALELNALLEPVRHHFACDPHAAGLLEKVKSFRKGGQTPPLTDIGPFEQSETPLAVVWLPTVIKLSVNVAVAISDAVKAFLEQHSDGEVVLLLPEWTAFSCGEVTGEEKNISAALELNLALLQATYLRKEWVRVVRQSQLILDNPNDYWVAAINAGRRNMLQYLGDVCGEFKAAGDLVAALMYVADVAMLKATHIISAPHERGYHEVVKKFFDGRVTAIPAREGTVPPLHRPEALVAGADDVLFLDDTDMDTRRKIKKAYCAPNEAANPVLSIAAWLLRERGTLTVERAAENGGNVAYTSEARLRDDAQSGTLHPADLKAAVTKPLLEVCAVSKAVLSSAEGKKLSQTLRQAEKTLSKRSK
The experiment can be described thus: Trypanosoma cruzi tyrosyl tRNA synthetase (TcYRS) _High Tyrosine SOP. Also: in the data most compounds retested in dose-response had high values. The class given is functional. The following applies: 30 µM.

Experiment [7] deals with T4, Tyrosyl-tRNA synthetase, putative (Trypanosoma cruzi (strain CL Brener)). Description: Trypanosoma cruzi tyrosyl tRNA synthetase (TcYRS) SOP. The class given is functional. The following applies: 30 µM.
Experiment [8] addresses Chromo domain-containing protein 1 (Saccharomyces cerevisiae (strain ATCC 204508 / S288c) (Baker's yeast)) (UniProt P32657). Description: ScCHD-1 Enzyme Inhibition Assay. Also: in the data most compounds retested in dose-response had high values. The class given is functional. The following applies: 30 µM.

Protein translocase subunit SecA (Escherichia coli (strain K12)), sequence (P10408 whole entry): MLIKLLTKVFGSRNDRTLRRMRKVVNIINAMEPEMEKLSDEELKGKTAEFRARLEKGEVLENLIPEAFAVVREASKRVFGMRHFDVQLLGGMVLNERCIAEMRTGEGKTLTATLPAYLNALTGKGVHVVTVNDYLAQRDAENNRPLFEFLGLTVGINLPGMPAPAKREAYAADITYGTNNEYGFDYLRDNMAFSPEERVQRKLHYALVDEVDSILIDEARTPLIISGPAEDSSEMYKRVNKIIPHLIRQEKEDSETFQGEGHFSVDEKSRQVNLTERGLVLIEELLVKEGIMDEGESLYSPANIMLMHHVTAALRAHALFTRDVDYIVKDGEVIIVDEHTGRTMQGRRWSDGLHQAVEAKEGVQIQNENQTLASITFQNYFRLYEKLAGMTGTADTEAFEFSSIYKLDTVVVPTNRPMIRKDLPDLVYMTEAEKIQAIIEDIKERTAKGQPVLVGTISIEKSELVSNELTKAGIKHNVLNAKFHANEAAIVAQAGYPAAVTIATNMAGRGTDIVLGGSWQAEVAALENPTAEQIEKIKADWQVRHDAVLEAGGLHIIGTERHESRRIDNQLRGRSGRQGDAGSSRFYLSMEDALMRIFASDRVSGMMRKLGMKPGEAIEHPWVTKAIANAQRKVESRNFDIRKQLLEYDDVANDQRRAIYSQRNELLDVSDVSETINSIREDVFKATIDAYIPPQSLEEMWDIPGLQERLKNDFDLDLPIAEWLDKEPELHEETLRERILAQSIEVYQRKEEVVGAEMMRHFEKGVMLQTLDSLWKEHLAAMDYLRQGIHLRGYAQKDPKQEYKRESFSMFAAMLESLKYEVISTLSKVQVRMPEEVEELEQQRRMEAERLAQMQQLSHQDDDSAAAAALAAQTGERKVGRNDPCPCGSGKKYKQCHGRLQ
Sialic acid-binding Ig-like lectin 9 (Homo sapiens), sequence (Q9Y336 whole entry): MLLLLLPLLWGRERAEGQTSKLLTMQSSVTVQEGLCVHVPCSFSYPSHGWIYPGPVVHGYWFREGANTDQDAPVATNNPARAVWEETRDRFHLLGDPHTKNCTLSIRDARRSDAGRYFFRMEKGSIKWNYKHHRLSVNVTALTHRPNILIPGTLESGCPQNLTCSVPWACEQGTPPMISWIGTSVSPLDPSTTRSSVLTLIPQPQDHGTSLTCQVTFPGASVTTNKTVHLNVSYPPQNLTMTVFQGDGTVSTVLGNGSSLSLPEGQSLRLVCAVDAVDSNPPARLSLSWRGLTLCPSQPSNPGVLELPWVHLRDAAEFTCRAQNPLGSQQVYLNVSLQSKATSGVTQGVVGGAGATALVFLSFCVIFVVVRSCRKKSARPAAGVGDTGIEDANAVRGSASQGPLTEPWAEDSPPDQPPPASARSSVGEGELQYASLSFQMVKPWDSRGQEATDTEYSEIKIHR
Chromo domain-containing protein 1 (Saccharomyces cerevisiae (strain ATCC 204508 / S288c) (Baker's yeast)), sequence (P32657 whole entry, the tested form may be a part): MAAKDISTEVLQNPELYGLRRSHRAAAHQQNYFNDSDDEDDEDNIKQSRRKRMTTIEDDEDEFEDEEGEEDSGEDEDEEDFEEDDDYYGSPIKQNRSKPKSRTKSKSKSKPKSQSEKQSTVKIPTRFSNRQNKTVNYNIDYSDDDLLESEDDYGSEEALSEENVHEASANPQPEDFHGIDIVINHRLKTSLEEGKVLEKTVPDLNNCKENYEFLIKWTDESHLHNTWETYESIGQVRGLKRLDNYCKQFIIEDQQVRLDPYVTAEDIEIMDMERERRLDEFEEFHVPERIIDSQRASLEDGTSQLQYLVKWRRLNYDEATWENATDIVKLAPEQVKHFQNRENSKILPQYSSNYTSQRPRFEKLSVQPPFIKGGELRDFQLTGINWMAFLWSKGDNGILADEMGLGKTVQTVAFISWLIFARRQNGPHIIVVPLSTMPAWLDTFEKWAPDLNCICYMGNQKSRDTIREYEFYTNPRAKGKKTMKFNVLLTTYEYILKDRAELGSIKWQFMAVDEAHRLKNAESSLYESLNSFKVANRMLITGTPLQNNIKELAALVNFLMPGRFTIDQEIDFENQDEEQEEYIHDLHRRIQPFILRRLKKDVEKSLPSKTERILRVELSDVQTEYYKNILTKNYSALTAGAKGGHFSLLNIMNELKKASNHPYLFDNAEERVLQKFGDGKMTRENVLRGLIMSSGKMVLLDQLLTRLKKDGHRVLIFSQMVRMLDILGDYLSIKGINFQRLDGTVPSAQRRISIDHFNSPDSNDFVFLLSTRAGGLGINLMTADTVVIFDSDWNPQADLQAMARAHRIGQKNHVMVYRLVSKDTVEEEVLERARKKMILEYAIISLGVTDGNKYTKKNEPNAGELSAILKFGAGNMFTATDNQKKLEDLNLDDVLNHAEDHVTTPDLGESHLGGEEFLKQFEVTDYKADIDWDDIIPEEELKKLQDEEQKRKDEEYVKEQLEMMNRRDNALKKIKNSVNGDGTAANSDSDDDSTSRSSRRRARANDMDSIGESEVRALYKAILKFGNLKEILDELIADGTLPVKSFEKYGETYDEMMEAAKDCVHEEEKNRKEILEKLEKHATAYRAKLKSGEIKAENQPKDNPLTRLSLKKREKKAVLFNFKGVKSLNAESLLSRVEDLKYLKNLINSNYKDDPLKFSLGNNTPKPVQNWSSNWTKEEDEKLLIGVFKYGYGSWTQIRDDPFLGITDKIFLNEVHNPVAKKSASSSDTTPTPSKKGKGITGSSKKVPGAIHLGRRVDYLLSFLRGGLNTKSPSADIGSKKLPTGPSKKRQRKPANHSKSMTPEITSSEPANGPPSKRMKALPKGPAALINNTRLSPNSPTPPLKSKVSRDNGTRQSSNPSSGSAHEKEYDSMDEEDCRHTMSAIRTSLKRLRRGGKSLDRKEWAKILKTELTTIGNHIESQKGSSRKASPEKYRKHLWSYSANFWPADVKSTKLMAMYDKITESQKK

On to `CNc1nc(C2CCCN2C(C)=O)nc2c1CCN(CC1CC1)C2` (stereo not given), for which the Percent Effect in experiment [1] was -3.68%; in experiment [2], 9.33%; in [3] it was 5.24%; with Trypanosoma cruzi, -0.197%; in experiment [4] it was 0.885%; in [5] it was 12.2%. The Percent Effect was 6.58% in the experiment filed under Homo sapiens, 3.17% in experiment [6], 10% in [7] and -22.7% in experiment [8].
Consider `O=C(NCc1cc[nH]n1)NCC(O)c1ccc(F)cc1F` (stereo not given), for which the Percent Effect is -0.475% in experiment [1]; 8% in experiment [2]; -0.795% in experiment [3]; -4.82% in the experiment on Trypanosoma cruzi; -0.444% in [4]; 7.38% in experiment [5]. Moreover, the Percent Effect in the experiment filed under Homo sapiens is -4.21%; in [6] it was 5.79%; in experiment [7] it was 10.3%; in experiment [8], -7.37%.
On to `CN(Cc1ccccc1)CC(O)Cn1cnc2ccccc2c1=O` (stereo not given), for which the Percent Effect in experiment [1] was -0.933%; in experiment [2], 2.56%; in [3], 0.642%; in the experiment with Trypanosoma cruzi, 4.79%; in [4], 9.84%; in experiment [5], -2.13%. The Percent Effect in the experiment listed under Homo sapiens was determined as 12.8%; in experiment [6] it was 0.478%; in experiment [7] it was 6.02%; in experiment [8], 0.379%.
As to `Cc1ccc(F)cc1S(=O)(=O)NCc1cccnc1N(C)C`, the Percent Effect was 2.25% in experiment [1]; 20.8% in experiment [2]; -2.76% in experiment [3]; -0.373% in the experiment on Trypanosoma cruzi; -5.53% in [4]; 14.7% in experiment [5]. The Percent Effect in the experiment listed under Homo sapiens was 26.1%; in [6], 7.84%; in experiment [7], 21.2%; in experiment [8] it was -8.95%.
On to `Cn1ncc(NCc2cc(F)cc(F)c2)c(Cl)c1=O`, for which the Percent Effect in [1] was -3.8%; in [2] it was 13.3%; in [3] it was -5.81%; in the experiment with Trypanosoma cruzi, -3.01%; in experiment [4] it was -10.6%; in [5], 7.55%. The Percent Effect in the experiment filed under Homo sapiens was 37.7%; in experiment [6], 4.74%; in experiment [7], 10.3%; in experiment [8], -11.4%.
As to `O=C(NCC(=O)N1CCCCC1)c1ccoc1`, the Percent Effect in experiment [1] is 2.38%; in experiment [2] it was 13%; in [3] it was 0.0749%; with Trypanosoma cruzi, -7.46%; in experiment [4] it was 2.25%; in experiment [5], 17.2%. The Percent Effect in the experiment filed under Homo sapiens was 18.2%; in experiment [6], 4.9%; in experiment [7], 18.8%; in experiment [8], -8.97%.
With `Cc1noc(C2CCN(C(=O)CCNS(C)(=O)=O)CC2)n1`, the Percent Effect in experiment [1] was -2.97%; in [2], 10.3%; in [3], 4.81%; in the experiment with Trypanosoma cruzi it was 3.47%; in experiment [4], 3.69%; in experiment [5] it was 5.89%. Also, the Percent Effect in the experiment filed under Homo sapiens is 3.03%; in experiment [6] it was 4.31%; in experiment [7], 18.1%; in [8] it was -0.743%.
With `CN(C)CC1CN(Cc2nnc(-c3ccccc3Cl)o2)CCO1` (stereo not given), the Percent Effect was -1.11% in experiment [1]; 13.3% in experiment [2]; -7.04% in experiment [3]; -2.81% with Trypanosoma cruzi; 1.77% in experiment [4]; 15.7% in experiment [5]. The Percent Effect is 9.96% in the experiment listed under Homo sapiens, -3.68% in [6], 0% in [7] and -11.7% in experiment [8].
Turning to `COc1ccc(OCCN(C)C(=O)NC(C)c2nncn2C)cc1` (stereo not given), the Percent Effect in experiment [1] was -4.39%; in [2] it was 10.7%; in experiment [3], -0.704%; with Trypanosoma cruzi, -5.02%; in experiment [4], 5.76%; in [5], 15.3%. In addition, the Percent Effect in the experiment listed under Homo sapiens was 17.3%; in experiment [6], 3.68%; in experiment [7], 12.8%; in [8], -6.11%.
Take `Cc1cc(OCC(=O)N2CCCC(c3noc(C)n3)C2)no1` (stereo not given): the Percent Effect in experiment [1] is 2.24%; in experiment [2], 13.3%; in experiment [3] it was -8.66%; with Trypanosoma cruzi, -4.62%; in experiment [4], 4.88%; in experiment [5], 19.8%. Also, the Percent Effect was 17.5% in the experiment filed under Homo sapiens, -0.526% in [6], 2.56% in [7] and -9.02% in experiment [8].
As for `Cc1nccn1-c1cccc(C2CCCN2S(=O)(=O)c2cn(C)cn2)n1` (stereo not given), the Percent Effect is -6.36% in [1]; 1.33% in [2]; -0.612% in [3]; -3.94% in the experiment with Trypanosoma cruzi; -0.885% in experiment [4]; -0.493% in [5]. In addition, the Percent Effect in the experiment filed under Homo sapiens was 22.4%; in [6], 0%; in experiment [7] it was -2.5%; in experiment [8], -23.4%.
As to `OC(CN1CCOCC1)CN1CCc2c(ncn2C2CC2)C1` (stereo not given), the Percent Effect in experiment [1] is -2.85%; in [2], 26.7%; in [3], -6.52%; in the experiment on Trypanosoma cruzi, -1.21%; in experiment [4] it was -4.88%; in experiment [5], 14.3%. The Percent Effect is 17.9% in the experiment filed under Homo sapiens, 1.58% in experiment [6], 7.69% in experiment [7] and -10.6% in experiment [8].
